# In PubChem BioAssay (EPA / NIEHS):
# Several values for one entry are separate records, joined by “and”; a condition that tells them apart may be missing. Identical values can stand only once. Where a structure was tested more than once in an assay, its records may differ in their call. Activity calls are given as the source filed them. Rule for the calls: active = hit-call score of the fitted dose curve at least 0.9, where 1 is the maximum; inactive = score below 0.9.
# Read-out: Plasminogen activator inhibitor-1 (PAI1), SERPINE1 (gene 5054)
# Experiment: BSK_MyoF_PAI1: BioMAP Diversity Plus: MyoF Assay for Plasminogen activator inhibitor-1 (PAI1) Biomarker Activity (AID 2284256)
# Settings: primary human lung fibroblasts
# Description: BSK_MyoF is a cell-based, multiplexed-readout assay that uses lung fibroblasts, […], with measurements taken at 24 hours after chemical dosing in a microplate: 96-well plate.BSK_MyoF_PAI1 is an assay component measured in the BSK_MyoF assay. It measures PAI-1 antibody related to regulation of gene expression using ELISA technology.Data from the assay component BSK_MyoF_PAI1 was analyzed at the endpoint, BSK_MyoF_PAI1, in the positive analysis fitting direction relative to DMSO as the negative control and baseline of activity. Using a type of binding reporter, gain or loss-of-signal activity can be used to understand protein changes. To generalize the intended target to other relatable targets, this assay endpoint is annotated to the 'cytokine' intended target family, where the subfamily is 'plasmogen activator inhibitor'.
# The levels of cell surface (or secreted, indicated by the prefix "s") biomarker endpoints were measured by ELISA. Overt cytotoxicity to cells in confluent adherent cultures (all systems other than the BT system) was assessed by measuring total protein levels using sulforhodamine B (SRB) staining in parallel cultures at the time of biomarker measurements, indicated as SRB endpoints. For proliferation assays for adherent cell types, individual cell types are cultured at sub-confluence and relative cell numbers quantified by SRB staining at time points optimized for each system (48 h: 3C and CASM3C systems; 72 h: BT and HDF3CGF systems; 96 h: SAg system). SRB was performed by staining cells with 0.1% SRB after fixation with 10% TCA and reading wells at 560 nm.Viability and proliferation of PBMC (T cells) was quantified by Alamar Blue reduction for the SAg and BT systems. For PBMC viability (referred to as PBMC Cytotoxicity within the assay endpoint names), cells were plated (75,000/well in a 96-well plate) and then chemical samples added for 1 h before addition of activators, SEB and TSST-1 (20 ng/mL final concentration each). Cells were incubated for 90 h. Then, Alamar Blue (20 uL/well) (Invitrogen, Cat DAL1100) was added for 6 h, and the plates were read with a fluorescence microplate reader at 546/580 nm (excitation/emission). For PBMC proliferation, cells were plated and activated as above but incubated for only 16 h prior to addition of Alamar Blue. Plates were read after 6 h.
SMILES,outcome,AC50
O=c1c2ccccc2c(=O)c2c1cc(Cl)c1[nH]c3c([nH]c12)c(Cl)cc1c(=O)c2ccccc2c(=O)c13,inactive,
COC(C)(C)CCC[C@H](C)C/C=C/C(C)=C/C(=O)OC(C)C,inactive,
COCC(=O)N(c1c(C)cccc1C)N1CCOC1=O,inactive,
CC(C)(C)C(O)C(Oc1ccc(-c2ccccc2)cc1)n1cncn1 (stereo not given),inactive,
CCc1cc(C)cc(CC)c1-c1c(OC(=O)C(C)(C)C)n2n(c1=O)CCOCC2,inactive,
CC1(C)[C@H](C(=O)O[C@H](C#N)c2cccc(Oc3ccccc3)c2)[C@@H]1C=C(Br)Br,inactive,
Clc1ccc(-c2ccccc2)cc1,,0.121 µM (active)
Oc1cc(Cl)ccc1Cl,,0.245 µM (active)
O=C1C=CC(=O)C=C1,,36.9 µM (active) and 26.8 µM (active)
CNC(=O)Oc1cc(C)c(SC)c(C)c1,inactive,
Nc1ccc(-c2ccc(N)c(N)c2)cc1N,inactive,
CC(=O)/C=C/c1ccccc1,inactive,
CC(C)(c1cc(Cl)c(O)c(Cl)c1)c1cc(Cl)c(O)c(Cl)c1,,9.2 µM (active)
CC(C)CCCCCCCOP(=O)(Oc1ccccc1)Oc1ccccc1,,12.8 µM (active)
O=C(O)CCCc1ccc(N(CCCl)CCCl)cc1,inactive,0.016 µM (active)
O=C1C(Cl)=C(Cl)C(=O)C(Cl)=C1Cl,,29.9 µM (active)
CC(C)CCCCCCCOC(=O)c1ccccc1C(=O)OCCCCCCCC(C)C,inactive,
CC(C)COP(=O)(OCC(C)C)OCC(C)C,inactive,
CC(C)(C)C(=O)CCl,,32.9 µM (active)
O=[N+]([O-])C=Cc1ccccc1,,12.3 µM (active)
CCCOC(=O)c1ccccc1C(=O)OCCC,inactive,
c1ccc(Nc2ccc3ccccc3c2)cc1,,31.6 µM (active)
C=CC(=O)OCC(CC)CCCC (stereo not given),inactive,
Cc1ccc(OP(=O)(Oc2ccc(C)cc2)Oc2ccc(C)cc2)cc1 (tested in a mixture with another compound),inactive,
O=P1(NCCCl)OCCCN1CCCl (stereo not given),inactive,
C=CCN(CC=C)C(=O)C(Cl)Cl,inactive,
O=S(=O)(c1ccccc1)c1ccccc1,inactive,
O=c1[nH]c(Cl)c(Cl)cc1Cl,inactive,
CCC(C)c1cc([N+](=O)[O-])cc([N+](=O)[O-])c1OC(=O)C=C(C)C (stereo not given),,11.6 µM (active)
